This passage reports outcome and AC50 results from PubChem BioAssay (EPA / NIEHS).

Common to all, as to settings: mRNA level, 48 h; actives raise or lower the signal
Read-out in test [1]: NAD(P)H dehydrogenase [quinone] 1 (NQO1), NQO1 (gene 1728)
In words: LTEA_HepaRG_NQO1: Life Technologies and Expression Analysis (LTEA) Assay for NAD(P)H dehydrogenase [quinone] 1 (NQO1) using HepaRG (AID 2283526). An outline of the steps: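 Human HepaRG hepatic cells received chemicals for 48 h in serum-free induction medium with 0.5% DMSO, up to 100 uM. Expression was assessed by TaqMan qRT-PCR against housekeeping controls and fitted bidirectionally against DMSO.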

Read-out in test [2]: Nuclear factor erythroid 2-related factor 2 (Homo sapiens) (UniProt Q16236)
The test can be described thus: LTEA_HepaRG_NFE2L2: Life Technologies and Expression Analysis (LTEA) Assay for Nuclear factor erythroid 2-related factor 2 (NFE2L2) Transcription Factor using HepaRG (AID 2283527). An outline of the steps: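 Transcript level of NFE2L2 is the read-out, measured by microfluidic TaqMan qRT-PCR and normalized to three housekeeping genes. Human HepaRG cultures received test chemical for 48 h at up to 100 uM in half-log steps. Gain or loss of signal is fitted relative to 0.5% DMSO.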

Read-out in test [3]: succinate dehydrogenase complex iron sulfur subunit B (SDHB), SDHB (gene 6390)
In words: LTEA_HepaRG_SDHB: Life Technologies and Expression Analysis (LTEA) Assay for succinate dehydrogenase complex iron sulfur subunit B (SDHB) using HepaRG (AID 2283528). Summed up: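 SDHB transcript level read by TaqMan qRT-PCR, housekeeping-normalised (ACTB, GAPDH, POLR2A), after 48 h chemical treatment of plated HepaRG cells; eight concentrations top 100 uM, half-log steps, 0.5% DMSO, duplicates; fitted both directions against DMSO.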

Read-out in test [4]: Signal transducer and activator of transcription 3 (Homo sapiens) (UniProt P40763)
In words: LTEA_HepaRG_STAT3: Life Technologies and Expression Analysis (LTEA) Assay for Signal transducer and activator of transcription (STAT3) using HepaRG (AID 2283529). An outline of the steps:
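Read-out is STAT3 mRNA level by qRT-PCR, normalized to three housekeeping genes, in human HepaRG liver cells treated for 48 h. Concentrations ran from 100 uM downward in half-log steps; curves were fitted for gain or loss relative to 0.5% DMSO.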

Read-out in test [5]: solute carrier (SLCO1B1), SLCO1B1 (gene 10599)
In words: LTEA_HepaRG_SLCO1B1: Life Technologies and Expression Analysis (LTEA) Assay for solute carrier (SLCO1B1) using HepaRG (AID 2283530). An outline of the steps:
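Differentiated human HepaRG cells, plated 48 h, switched to serum-free induction medium and exposed in duplicate for 48 h to 8 half-log concentrations (top 100 uM) in 0.5% DMSO. SLCO1B1 mRNA by TaqMan qRT-PCR, normalized to ACTB/GAPDH/POLR2A.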

Read-out in test [6]: Transforming Growth Factor (TGFA), TGFA (gene 7039)
The test can be described thus: LTEA_HepaRG_TGFA: Life Technologies and Expression Analysis (LTEA) Assay for Transforming Growth Factor (TGFA) using HepaRG (AID 2283532). Summed up:
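HepaRG (human liver line), 48 h exposure, 8 conc. half-log down from 100 uM, 0.5% DMSO vehicle, duplicates; serum-free induction medium. TGFA mRNA by TaqMan qRT-PCR, ACTB/GAPDH/POLR2A normalization; gain/loss fit vs DMSO.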

Read-out in test [7]: Transforming Growth Factor (TGFB1), TGFB1 (gene 7040)
The test can be described thus: LTEA_HepaRG_TGFB1: Life Technologies and Expression Analysis (LTEA) Assay for Transforming Growth Factor (TGFB1) Transporter using HepaRG (AID 2283533). An outline of the steps: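 Differentiated human HepaRG cells in serum-free induction medium were exposed in duplicate for 48 h to eight concentrations (top 100 uM, half-log steps, 0.5% DMSO). TGFB1 mRNA was quantified by qRT-PCR, normalized to ACTB, GAPDH, POLR2A, and fitted bidirectionally against DMSO.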

Read-out in another test: TIMP1, TIMP1 (gene 7076)
The test can be described thus: LTEA_HepaRG_TIMP1: Life Technologies and Expression Analysis (LTEA) Assay for TIMP1 using HepaRG (AID 2283534).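 Further: TaqMan qRT-PCR signal normalized to ACTB GAPDH and POLR2A housekeeping genes.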 An outline of the steps:
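Differentiated human HepaRG cells in serum-free induction medium were exposed 48 h to chemicals (8 half-log concentrations, top 100 uM, 0.5% DMSO). TIMP1 mRNA was quantified by TaqMan qRT-PCR, normalized to ACTB/GAPDH/POLR2A; bidirectional fit versus DMSO.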

Read-out in test [8]: Tumor necrosis factor receptor 1 (TNFRSF1A), TNFRSF1A (gene 7132)
In words: LTEA_HepaRG_TNFRSF1A: Life Technologies and Expression Analysis (LTEA) Assay for Tumor necrosis factor receptor 1 (TNFRSF1A) using HepaRG (AID 2283535). Summed up: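 Differentiated human HepaRG cells were exposed in duplicate for 48 h in serum-free induction medium to eight concentrations (top 100 uM, half-log steps, 0.5% DMSO). TNFRSF1A mRNA was quantified by qRT-PCR, normalized to ACTB, GAPDH and POLR2A, then fitted bidirectionally against DMSO.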

The structures appear in SMILES notation. Activity calls are given as the source filed them. How the source made its calls: active means hit-call score of the fitted dose curve at least 0.9, where 1 is the maximum; inactive means score below 0.9.

Sequence of Nuclear factor erythroid 2-related factor 2 (Homo sapiens) (Q16236 whole entry, looked up): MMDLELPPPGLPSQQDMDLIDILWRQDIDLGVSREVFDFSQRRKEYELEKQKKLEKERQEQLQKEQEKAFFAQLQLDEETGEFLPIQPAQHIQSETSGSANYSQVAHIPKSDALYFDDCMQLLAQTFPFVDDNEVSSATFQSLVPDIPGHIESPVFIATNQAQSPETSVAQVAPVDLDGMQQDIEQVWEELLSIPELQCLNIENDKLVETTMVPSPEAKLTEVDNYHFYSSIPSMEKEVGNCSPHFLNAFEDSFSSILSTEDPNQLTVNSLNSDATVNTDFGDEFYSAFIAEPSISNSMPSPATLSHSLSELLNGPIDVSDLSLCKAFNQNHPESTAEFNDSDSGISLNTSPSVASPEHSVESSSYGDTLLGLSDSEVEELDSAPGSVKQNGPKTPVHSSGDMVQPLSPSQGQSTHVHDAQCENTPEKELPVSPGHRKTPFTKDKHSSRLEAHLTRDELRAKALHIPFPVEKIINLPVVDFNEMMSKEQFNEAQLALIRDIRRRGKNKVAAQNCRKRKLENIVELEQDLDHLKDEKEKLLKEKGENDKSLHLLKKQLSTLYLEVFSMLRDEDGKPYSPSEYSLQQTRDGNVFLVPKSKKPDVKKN
Sequence of Signal transducer and activator of transcription 3 (Homo sapiens) (P40763 whole entry, looked up): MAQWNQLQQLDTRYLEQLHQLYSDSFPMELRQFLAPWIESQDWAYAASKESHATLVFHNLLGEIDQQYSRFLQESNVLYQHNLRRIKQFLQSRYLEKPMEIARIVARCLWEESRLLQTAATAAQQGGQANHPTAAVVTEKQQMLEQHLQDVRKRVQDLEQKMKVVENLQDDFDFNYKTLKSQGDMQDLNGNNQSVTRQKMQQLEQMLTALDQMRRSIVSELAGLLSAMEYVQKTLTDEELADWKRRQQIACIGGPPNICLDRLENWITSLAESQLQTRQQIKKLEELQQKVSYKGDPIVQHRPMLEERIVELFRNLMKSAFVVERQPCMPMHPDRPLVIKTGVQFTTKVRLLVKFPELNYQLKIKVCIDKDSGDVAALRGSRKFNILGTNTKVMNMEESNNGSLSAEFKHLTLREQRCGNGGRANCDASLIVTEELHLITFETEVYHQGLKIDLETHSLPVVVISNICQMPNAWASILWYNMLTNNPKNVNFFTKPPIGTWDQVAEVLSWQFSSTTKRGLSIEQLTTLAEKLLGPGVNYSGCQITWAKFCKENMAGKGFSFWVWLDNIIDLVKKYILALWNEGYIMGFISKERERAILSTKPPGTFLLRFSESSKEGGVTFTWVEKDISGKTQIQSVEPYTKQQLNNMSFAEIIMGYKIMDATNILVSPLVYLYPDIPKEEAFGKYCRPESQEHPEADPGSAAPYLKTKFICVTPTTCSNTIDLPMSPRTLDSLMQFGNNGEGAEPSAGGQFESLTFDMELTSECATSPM

On to `CCCCCCCC[Si](OCC)(OCC)OCC`, for which the molecule was called inactive in [1], in test [2], in test [3], in [4], in [5] and in [6]. The outcome in test [7] is “inactive”; in the test with TIMP1, TIMP1 (gene 7076) it was “inactive”; in test [8] it was “inactive”.

Take `COc1cccc([C@H](O)C2CCN(CCc3ccc(F)cc3)CC2)c1OC`: the call in test [1], in test [2], in test [3], in test [4], in test [5] and in [6] was inactive. Further, the outcome in test [7] is “inactive”; in the test with TIMP1, TIMP1 (gene 7076), “inactive”; in test [8], “inactive”.

As a reminder, the AC50 is the midpoint of the concentration-response curve, whichever way the signal moves. Turning to `CCN(CC)C(=O)c1cc(S(=O)(=O)Cc2ccccc2)c(N2CCC(c3ccccc3)CC2)cc1N(CC)CCN(C)C`, the AC50 was 29.1 µM (active) in test [2], 33.3 µM (active) in test [5], 27.9 µM (active) in test [6] and 30.1 µM (active) in [8]. The outcome in test [3] is “inactive”; in test [4] it was “inactive”; in test [7], “inactive”; with TIMP1, TIMP1 (gene 7076), “inactive”.

For the molecule `C[C@]12CC[C@@H]3c4ccc(O)cc4CC[C@H]3[C@@H]1CCC2=O`, the outcome in [1], in test [2], in test [3], in [4], in test [5] and in test [6] was inactive. In addition, the outcome in [7] was “inactive”; with TIMP1, TIMP1 (gene 7076), “inactive”; in test [8], “inactive”.

As to `Cc1oc2c(NC(=O)c3c(Cl)cccc3Cl)cccc2c1C(C)(C)O`, the outcome in [1] is “inactive”; in [3], “inactive”; in test [4] it was “inactive”; in test [6] it was “inactive”; with TIMP1, TIMP1 (gene 7076), “inactive”; in test [8] it was “inactive”. Besides, the AC50 in test [2] is 79 µM (active); in test [5] it was 54 µM (active); in [7] it was 50 µM (active).

With `CCCCOC(=O)CC(CC(=O)OCCCC)(OC(C)=O)C(=O)OCCCC`, the result in test [1], in test [2], in [3], in test [4], in test [5] and in test [6] was inactive. Moreover, the outcome in [7] is “inactive”; with TIMP1, TIMP1 (gene 7076), “inactive”; in test [8], “inactive”.

On to `OC12N=C(c3ccccc3)SC1Cc1cc(Cl)ccc12` (stereo not drawn), for which the outcome in test [1] is “inactive”; in test [2], “inactive”; in test [3] it was “inactive”; in test [6], “inactive”; in test [7], “inactive”; with TIMP1, TIMP1 (gene 7076), “inactive”. Besides, the molecule was called inactive in [8]. Also, the AC50 in test [4] was 0.925 µM (active); in test [5], 32.9 µM (active).

Take `O=C1CCC(C2CCCCC2)CC1`: the outcome in test [1], in [2], in test [4], in test [5], in test [6] and in [7] was inactive. The outcome with TIMP1, TIMP1 (gene 7076) was “inactive”; in test [8], “inactive”.

Turning to `O=C(O)Cc1cc(I)c(Oc2ccc(O)c(I)c2)c(I)c1`, the outcome in test [1] is “inactive”; in [3] it was “inactive”; in [4] it was “inactive”; with TIMP1, TIMP1 (gene 7076), “inactive”; in test [8], “inactive”. Further, the AC50 in [2] was 85.6 µM (active); in test [5] it was 82.7 µM (active); in test [6], 85.3 µM (active); in test [7], 79.5 µM (active).

Turning to `Oc1ccccc1`, the outcome in test [1], in test [2], in test [3], in test [4], in test [5] and in test [6] was inactive. The outcome in [7] is “inactive”; with TIMP1, TIMP1 (gene 7076), “inactive”; in test [8], “inactive”.
